Screens: PubChem, National Center for Advancing Translational Sciences (NCATS)
CBFb-RUNX1 inh – qHTS Assay for Compounds Blocking the Interaction Between CBF-beta and RUNX1 for the Treatment of Acute Myeloid Leukemia; Runt-related transcription factor 1 (Homo sapiens) + Core-binding factor subunit beta …; Potency, µM (series often up to 59.8 µM), without a hit: top-dose activity, negative = inhibition, usual class: inhibitors; AlphaScreen CBFb-His/RUNX1-biotin binding, biochemical; 230,000 tested, under 10 active; note: % of control where 0% means no effect
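Bead-based AlphaScreen assay; binding partners His-tagged CBF-beta and biotinylated RUNX1 at 30 nM each. Compound exposure 15 min after a 20-min protein preincubation; bead step 90 min; all steps at room temperature.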
HPGD block – qHTS Assay for Inhibitors of HPGD (15-Hydroxyprostaglandin Dehydrogenase); 150,000 compounds, 4.3% hits; 15-hydroxyprostaglandin dehydrogenase [NAD(+)] (Homo sapiens), P15428; AID 894, 2007; purified HPGD, NADH fluorescence kinetic, PGE2 substrate; Potency, µM, for the others: at the top dose activity change, negative = inhibition, hits mostly inhibitors; active = well fitted inhibition curve with a large enough effect, not every such curve was filed as active; inconclusive = small, poorly fitted or top-dose-only effect, or another doubt; inactive = no such curve, though single readings can be large or run the other way; note: potency is the fitted concentration of half-maximal effect; % is set by controls: 0 for no effect and ±100 for the full control effect
Target sequence (P15428 whole entry, looked up): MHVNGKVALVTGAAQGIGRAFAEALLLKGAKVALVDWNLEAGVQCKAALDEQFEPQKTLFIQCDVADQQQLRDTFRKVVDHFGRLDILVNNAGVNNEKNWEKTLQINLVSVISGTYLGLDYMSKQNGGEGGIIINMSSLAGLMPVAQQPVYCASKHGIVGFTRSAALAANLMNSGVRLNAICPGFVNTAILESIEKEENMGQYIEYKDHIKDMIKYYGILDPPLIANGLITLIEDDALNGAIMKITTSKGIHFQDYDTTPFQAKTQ
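20 nM HPGD preincubated 15 min at room temperature with compound in 50 mM Tris-HCl pH 8, 0.01% Tween 20. Started with 1 mM NAD+ and 30 uM prostaglandin E2; NADH fluorescence (360/450 nm) read 5 times over 30-s intervals, last minus first.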
PNC assembly inh – High Content Assay for Compounds that inhibit the Assembly of the Perinucleolar Compartment; PC3M PTB-GFP, PNC prevalence imaging, 16 h; active compounds read low; activity change (PNC), negative = inhibition, % at 10 µM; 140,000 compounds, 3.1% hits;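 active = readout at or below -70, meaning at least 70% loss of cells showing the perinucleolar compartment, a nuclear body marking cancer cells; inconclusive = readout between -30 and a set limit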;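 note: plate controls were DMSO wells for no effect and camptothecin positive control wells for full effect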
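Compounds are pinned in duplicate onto adhered PC3M cells stably expressing GFP-tagged PTB and incubated 16 h at 37 C. Cells are then fixed, nuclei stained with Hoechst, and PNC-positive cells counted.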
HttQ103 aggreg – qHTS Multiplex Assay to Identify Dual Action Probes in a Cell Model of Huntington: Aggregate Formation (GFP); 220,000 compounds, 1.1% hits; AID 1688, 2009; Potency, µM (doses to about 46.1 µM), for inactives: top-dose activity change, negative = inhibition, most hits filed as inhibitors; PC12 HttQ103-GFP aggregates, Acumen cytometry, 40 h; note: potency is the fitted concentration of half-maximal effect; % is set by controls: 0 for no effect and ±100 for the full control effect; nearly all actives have a fitted effect of over 60% in size
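Using laser scanning cytometry, GFP-positive aggregates were counted after lysis of PC12 cells induced with 100 nM tebufenozide to express HTT exon 1 Q103–GFP. Compounds were tested in titration.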
ALDH1A1 block – qHTS Assay for Inhibitors of Aldehyde Dehydrogenase 1 (ALDH1A1) | Potency, µM (doses to about 75.3 µM), inactives show top-dose activity, negative = inhibition, most hits filed as inhibitors | AID 1030, 2008 | Aldehyde dehydrogenase 1A1 (Homo sapiens), P00352 | Purified ALDH1A1, NADH fluorescence, propionaldehyde substrate | 220,000 compounds, 7.3% hits; active = well fitted inhibition curve with a large enough effect, not every such curve was filed as active; inconclusive = small, poorly fitted or top-dose-only effect, or another doubt; inactive = no such curve, though single readings can be large or run the other way;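 note: potency is the fitted concentration of half-maximal effect; plate controls were no enzyme wells and a reference inhibitor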
HTT ATP protect – qHTS Multiplex Assay to Identify Dual Action Probes in a Cell Model of Huntington: Cytoprotection (ATP). PC12 HTT-Q103 induced, cytoprotection, ATP luminescence, 40 h. Potency, µM (titrated, usually from 56.4 µM), for the others: cytoprotection (ATP increase), usual class: activators. 230,000 compounds, 0.14% hits; note: potency is the fitted concentration of half-maximal effect; % of control where 0% means no effect; nearly all actives have a fitted effect of over 45% in size
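Compounds were screened for protection of PC12 cells against cell death after tebufenozide induction (100 nM final) of mutant Huntingtin exon 1 (Q103) fused to GFP.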
* marks the source's active call; other numbers are inactive results; ? = inconclusive; · = no result given; [ ] = dose if it differs, or a comment. Rows were chosen to be rich in hits. Some 11% of all compounds tested hit in one or more screens of this group. Unless noted, calls come from the whole dose curve; as a rule, active = well fitted curve in the direction sought with a large enough effect; inconclusive = small, poorly fitted or top-dose-only effect, or another doubt; inactive = no such curve, though single readings can be large; an effect the other way counts as inactive or inconclusive.

SMILES	CBFb-RUNX1 inh	HPGD block	PNC assembly inh	HttQ103 aggreg	ALDH1A1 block	HTT ATP protect
CC(=C1C(=O)c2ccccc2C1=O)N1CCN(c2ccc(F)cc2)CC1	-1%	·	·	0%[9.22 µM]	18µM*	-3%[10 µM]
O=C(N/C=C/c1ccco1)NCc1ccccc1	-20%	·	·	7%	22µM*	1%
CC(C)C(c1nnnn1C1CCCC1)N(C)C1CCCCC1 (centres undefined)	8%	-5%	41	-8%	28µM*	31%
COC(=O)[C@@]1(Cc2ccc(F)cc2)[C@@H]2C(=CC(=O)[C@H]2CC(=O)C(=O)N(C)C)CN1C(=O)c1ccccc1	3%	-2%	·	·	-5%	4µM*
CCC1=C2CC[C@H]3C(=O)N(CC(=O)OC)C(=O)[C@H]3[C@H]2[C@@]2(C)C(=NCCc3c[nH]c4ccccc34)OC(=O)N2C1=O	5%	-2%	·	·	-4%	-36%
CC1=C(C(=O)Nc2ccccc2)C2(CCCCC2)C(C#N)=C(SCC(N)=O)N1	-3%	-12%	21	-4%[9.22 µM]	-8%	12%
COc1ccc(NC(=O)N2CC[C@@]3(CCCN(C(=O)c4cccn4C)C3)C2)cc1	·	-10%	·	·	?	11%
CC(=O)c1ccc(N2CCN(C(=S)Nc3ccc(Oc4ccccc4)cc3)CC2)cc1	-12%	·	·	13µM*	?	-54%
N#CCCCS(=O)(=O)c1nc2ccccc2s1	0%	-21%	·	·	-6%	?
C=C(C)C(=O)C1CCCCC1	-2%	-10%	·	·	2%	?
Cc1cc(NC(=O)CC23CC4CC(C2)CC(CC(=O)Nc2cc(C)on2)(C4)C3)no1	7%	-7%	-92*	-1%	?	-2%[0.074 µM]
O=C(Cn1ccc([N+](=O)[O-])n1)Nc1nccs1	-1%	-11%	17	1%	4%	·
S=c1nc(-c2nc(=S)[nH]c3c2CCCCCCCCCC3)c2c([nH]1)CCCCCCCCCC2	·	-8%	·	·	0%[13.5 µM]	9%[10 µM]
O=C(Sc1nnc(-c2ccccc2)o1)N1c2ccccc2Sc2ccccc21	-18%	14µM*	-22	4%	22µM*	-11%[10 µM]
CC(=O)c1cccc(NC(=O)CCNS(=O)(=O)c2cccc3nonc23)c1	-4%	·	·	-9%	?	-18%
CCc1cc2c(c(CC)n1)CCC(=O)N2Cc1ccc(-c2ccccc2-c2nn[nH]n2)cc1	13%[21.7 µM]	-6%	·	·	6%	-11%
O=C1c2ccccc2C(=O)N1Cc1ccco1	2%	-6%	2	2%	-16%	7%
Cc1cc(Nc2cccc(Cl)c2)nc(NCc2ccccc2)n1	-4%	-8%	-94*	-31%	4%	-17%[10 µM]
Nc1sc2c(c1C(=O)NCCc1ccccc1)CCC2	1%	·	·	·	20µM*	·
Clc1cccc(-c2ccc(C=Nc3ccc(N4CCOCC4)cc3)o2)c1Cl	?	·	·	2%[9.22 µM]	10µM*	20%[10 µM]
COC(=O)[C@@]1(Cc2ccccc2)[C@H]2c3cc(C(=O)N(C)C)n(Cc4ccc(OC)c(OC)c4)c3C[C@H]2CN1C(=O)c1ccccc1	-5%	-6%	·	·	9%	13%
Cc1nc2cc(N3CCCCC3)c(NC(=O)c3ccncc3)cc2c(=O)n1Cc1ccc(Cl)cc1	2%	-16%	-10	-7%	?	-55%
CC(C)CCSc1nc2[nH]ncc2c(=O)[nH]1	8%	·	·	6%	?	-50%
O=C1NC(=O)C(Cc2ccc(OCCN3COc4ccccc4C3=O)cc2)S1 (centres undefined)	6%	·	·	·	·	·
COc1cccc(-c2cc(C(=O)N3CC4(C)CC3CC(C)(C)C4)no2)c1 (centres undefined)	4%	-17%	?	?	13µM*	-13%
SMILES	CBFb-RUNX1 inh	HPGD block	PNC assembly inh	HttQ103 aggreg	ALDH1A1 block	HTT ATP protect
O=C(COC(=O)C1CC(O)CN1S(=O)(=O)c1ccc(Cl)cc1)c1cccc(Cl)c1 (centres undefined)	9%	-3%	41	-6%	-10%	-2%[10 µM]
Cc1ccc(-c2nn(-c3ccccc3)cc2/C=N/NC(=O)c2ccc(Br)o2)cc1	0%	?	-9	7.1µM*	?	-42%
CCNc1ncc2nc(-c3cc(F)cc(F)c3)c(=O)n(CCOC)c2n1	·	·	·	·	?	9%
CNC(=S)N/N=C1\CC(c2ccccc2)Oc2ccccc21 (centres undefined)	2%	·	·	8%	4%	-7%
Cc1ccc(S(=O)(=O)NCC(=O)N(CCc2ccccc2)CC(=O)NCc2ccco2)cc1	-3%	-6%	-16	15%	28µM*	-8%[10 µM]
COC(=O)[C@H](N)Cc1ccc(Cl)cc1	·	·	·	·	·	5%[1.9 µM]
Cc1noc(C(=O)N2CCN(c3ccc(F)cc3)CC2)c1Cl	1%	-4%	38	12%	9%	5%[10 µM]
O=C(OC(C(=O)Nc1cccc(C(F)(F)F)c1)c1ccccc1)C1CCCCC1 (centres undefined)	14%	-23%	-23	12%	14µM*	-9%[1.9 µM]
Cc1ccc(S(=O)(=O)NC(C(=O)Oc2ccc3c(C)c(Cl)c(=O)oc3c2)c2ccccc2)cc1 (centres undefined)	0%	?	-111*	-6%	?	11%[10 µM]
Cn1c(=O)c(C(=O)COC(=O)c2cc(C(F)(F)F)nc3c(C(F)(F)F)cccc23)c(N)n(Cc2ccccc2)c1=O	-4%	-10%	·	·	-6%	-1%
C=CCn1c(SCC(=O)N2CCc3ccccc3C2)nc2sc(CC)cc2c1=O	-5%	-11%	?	?	?	16%[10 µM]
CC(C)(C)NC(=O)C1CCN(c2ccc(S(=O)(=O)N3CCOCC3)cc2Cl)CC1	2%	·	·	-8%[9.22 µM]	-3%	-8%[10 µM]
Cc1nn(-c2ccccc2)c(Cl)c1C(=O)N1CCN(c2ncnc3c2cnn3-c2ccccc2)CC1	1%	?	-12	?	14µM*	-112%[10 µM]
COc1ccc(-c2nc3cnc(Oc4cccc(Cl)c4)nc3n(C[C@H]3CCCO3)c2=O)cc1	·	·	·	·	?	6%
Cc1ccc(C[C@@H](NS(=O)(=O)c2ccc(C(=O)O)cc2)C(=O)O)cc1	-1%	·	·	·	·	·
O=C(COC(=O)c1cccnc1Cl)Nc1nc(-c2ccccc2)cs1	-3%	-25%	2	10%	9%	7%[10 µM]
Cn1cccc1C(=O)N1CCC2(CCN(C(=O)Nc3cccc(F)c3)CC2)CC1	·	-1%	·	·	-2%	11%
COc1cccc(/C=N/Nc2nn3cnnc3c3ccccc23)c1	0%	?	-80*	20%	?	-34%[10 µM]
